Screens from PubChem.
The list is not random: actives were taken first. Their share in the collection is about 21%.
IL1B secr inh: blocks inflammasome-driven IL-1 beta release; THP-1 LPS/ATP IL-1B secretion, AlphaLISA, 16 h; active compounds read low; activity change, % at 57.5 µM; actives 4.7% (n = 360,000); in the data active = activity change below about -50%; inconclusive = mostly about -30% to -49%; also: % is scaled to controls: 0 for no effect and ±100 for the full control effect
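THP-1 cells pretreated 1 hr with compounds (up to 57.5 uM final), then stimulated with LPS (250 ng/mL final) plus ATP (1.25 mM final); secreted IL-1B measured by AlphaLISA after 16 hr, decreased signal indicating inhibition.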
DRD3 antagonist: D3 dopamine receptor (human) antagonism | D3R cells, DiscoveRx beta-arrestin luminescence, antagonist mode; active compounds read low | max response, negative = inhibition, % | actives 2.5% (n = 360,000) | AID 652054; in the data active = max response below about -50%; inconclusive = no clear call, values can overlap the other calls; also: % is scaled to controls: 0 for no effect and ±100 for the full control effect
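Cells expressing the human receptor were seeded at 1500 cells/well, incubated overnight at 37 degrees C in 5% CO2, then exposed to library compounds with dopamine controls for 90 minutes at 37 degrees C before luminescent detection.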
ClpP mod: qHTS Assay for Activators of ClpP; AID 651965, 2013; actives 1.9% (n = 340,000); Potency, µM (titrated, usually from 57.5 µM), inactives show at the highest dose activity change, negative = active; purified B. subtilis ClpP, FRET peptide cleavage, 20 min; ATP-dependent Clp protease proteolytic subunit (Bacillus subtilis (strain 168)), P80244; active = well fitted falling curve with a large enough effect; inconclusive = small, poorly fitted or top-dose-only effect; inactive = no such curve, though single readings can be large or run the other way; also: potency is read from the fitted curve at half-maximal effect; the source files actives as falling curves though it sought activators and does not explain the sign; nearly all actives have a fitted effect of over 65% in size
Target sequence (P80244 whole entry, looked up): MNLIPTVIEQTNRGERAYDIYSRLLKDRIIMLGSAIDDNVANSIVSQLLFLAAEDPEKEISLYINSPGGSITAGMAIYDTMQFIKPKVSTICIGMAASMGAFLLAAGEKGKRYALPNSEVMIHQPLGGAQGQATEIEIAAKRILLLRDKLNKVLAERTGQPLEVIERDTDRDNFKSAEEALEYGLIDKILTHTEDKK
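Purified B. subtilis ClpP, 10 microg/mL final in Tris/HCl pH8 with KCl, BSA, glycerol and Tween-20, cleaved an Abz/nitrotyrosine-quenched decapeptide. Fluorescence (ex 320, em 430) was read at 0 and 20 min at room temperature. Delta was normalized to 5.8 microM ADEP and DMSO/no-enzyme controls.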
D3 ag: agonists of human D3 dopamine receptor; P35462; D3R DiscoveRx beta-arrestin cells, luminescence, 90 min; max activation, %; actives 0.58% (n = 410,000); AID 652048; in the data active = max activation above about 30%; also: 0% is about no effect
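Cells at 1500/well, incubated overnight, then treated with pinned compounds (dopamine as control) for 90 min at 37 degrees C. DiscoveRx reagent added for 30 - 60 minutes at room temperature; luminescence read.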
TDP1 cell noCPT: qHTS for Inhibitors of human tyrosyl-DNA phosphodiesterase 1 (TDP1): qHTS in cells in absence of CPT; actives 15% (n = 420,000); Potency, µM (top dose mostly 46.2 µM), for inactives: at the top dose activity change, negative = growth inhibition, usual class: inhibitors; DT40 Tdp1-/- hTDP1 cells, no CPT, ATP luminescence, 48 h; AID 686978, 2013; also: potency is read from the fitted curve at half-maximal effect; % is scaled to controls: 0 for no effect and ±100 for the full control effect; nearly all actives have a fitted effect of over 55% in size
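Camptothecin absent (DMSO only). Human TDP1-complemented DT40 knockout cells, 400 cells/well, 37 °C for minimum 48 hr; ATP measured via CellTiter-Glo, 30 min dark incubation, luminescence.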
DT40 TDP1 CPT: growth inhibition of DT40 Tdp1-/-;hTDP1 cells with camptothecin (screen for TDP1 inhibitors); chicken DT40 Tdp1-/-;hTDP1 cells + 20 nM CPT, ATP luminescence, 48 h; Potency, µM (doses to about 46.2 µM), inactives show at the highest dose activity change, negative = growth inhibition, hits mostly inhibitors; actives 12% (n = 420,000); AID 686979; also: potency is read from the fitted curve at half-maximal effect; % is scaled to controls: 0 for no effect and ±100 for the full control effect; nearly all actives have a fitted effect of over 55% in size
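Chicken DT40 Tdp1-/- cells complemented with human TDP1, 400 cells/well, exposed to compounds plus 20 nM camptothecin for at least 48 h at 37 C; viability read as ATP content by CellTiter-Glo luminescence.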
Starred values were filed as active, the others as inactive; ? = inconclusive; . = no result given. Unless noted, calls follow the shape of the dose curve; as a rule, active = well fitted inhibition curve with a large enough effect; inconclusive = small, poorly fitted or top-dose-only effect; inactive = flat fitted curve, though single readings scatter.

SMILES	IL1B secr inh	DRD3 antagonist	ClpP mod	D3 ag	TDP1 cell noCPT	DT40 TDP1 CPT
CCN(CC)S(=O)(=O)c1ccc(-c2cc(C(=O)OC)sc2C(F)(F)F)cc1	-20.9	-18.2	-1.8%	-18.8	18.4µM*	-29.7%
NCCCNC(=O)c1ccc(/C=N/O)nc1	2.5	0.0	.	6.5	-3.4%	33.3%
Cc1nc2ccccc2c(=O)n1N(c1ccccc1)c1ccccc1	-28.8	-1.0	0.0%	0.9	-28.1%	?
Cc1ccc(N(CCCCN2C(=O)c3ccccc3C2=O)C(=O)c2cccc([N+](=O)[O-])c2)cc1	-29.2	11.6	-2.7%	2.7	16.4µM*	?
CC(=O)Nc1ccc(NC(=O)CCc2c(C)nc3c(c(C)nn3-c3ccc(C)cc3)c2C)cc1	.	.	4.2%	-12.0	?	14.6µM*
O=C(Nc1ccncc1)C1CCN(S(=O)(=O)c2ccccc2C(F)(F)F)CC1	21.5	-0.1	1.3%	-19.3	25.9µM*	14.6µM*
CCC(CC)NC(=O)Nc1ccc(C)cc1	12.7	-5.8	1.3%	-4.5	-1.5%	-10.9%
O=C(NCC1CCCO1)C1CCCN1C(=O)Nc1ccc(Cl)cc1 (configuration not stated)	9.0	-15.9	-0.6%	-1.2	-3.5%	21.1%
N#CCCN(C(=S)NC(=O)c1ccco1)c1ccccc1F	20.7	2.8	-0.2%	14.8	?	?
O=C(COc1cccc2c1CCN(Cc1ccccc1F)C2=O)N1CCCCC1	-3.3	4.3	.	2.3	20.6µM*	?
CCOC(=O)c1ccc(N2C(=O)c3n[nH]c(-c4ccco4)c3C2c2ccc(F)cc2)cc1 (configuration not stated)	.	.	-5.9%	9.0	23.1µM*	23.1µM*
CCCNC(=O)C1(C)CCCN(C(=O)c2cccc(OC(F)(F)F)c2)C1 (configuration not stated)	20.9	0.0	2.3%	-3.4	?	-26.4%
O=C(CCS(=O)(=O)c1ccc(Cl)cc1)Nc1ccc(N2CCOCC2)cc1	25.2	6.3	.	7.0	14.6µM*	20.6µM*
Cc1ccc(S(=O)(=O)C(CNS(=O)(=O)c2ccc(F)c(C(F)(F)F)c2)c2ccco2)cc1 (configuration not stated)	.	.	4.3%	-5.4	?	?
CN(Cc1ccc([N+](=O)[O-])cc1)c1ccccc1	-1.7	-10.4	.	-0.4	-5.4%	-19.1%
CCOC(=O)C1=CCN(S(=O)(=O)c2ccc(C)cc2)C1c1ccccc1 (configuration not stated)	22.5	-9.8	-1.5%	-1.2	?	?
C/C(=N\S(=O)(=O)c1ccc(C)cc1)N(C)C	20.4	-1.8	.	3.7	-5.2%	6.9%
O=[N+]([O-])c1ccc(NN=Cc2cccc3ccccc23)cc1	-12.2	-16.8	.	-8.1	?	?
O=C(COc1ccccc1)Nc1cccc(-c2ccc(N3CCOCC3)nn2)c1	-13.9	20.6	5.0%	1.6	9.2µM*	?
CC(C)Cc1ccc(C(C)C(=O)Nc2cccnc2)cc1 (configuration not stated)	45.6	27.7	.	6.0	3.66µM*	2.31µM*
Cc1sc2nc(CN3CCCC3)nc(N3CCN(S(=O)(=O)c4cccs4)CC3)c2c1C	?	?	-11.7%	-10.3	18.4µM*	?
O=C(O)c1cccc(N2C(=O)C=CC2=O)c1	-0.3	-6.7	-3.4%	8.5	?	?
Cc1cc(C)c(C)c(S(=O)(=O)N2CCC(C(=O)Nc3ccncc3)CC2)c1C	-8.0	16.4	.	3.2	8.2µM*	?
NC(=O)COc1ccc(Nc2nnc(-c3ccc(O)cc3)c3ccccc23)cc1	-27.0	0.7	-0.6%	4.1	3.2%	19.6%
